# In PubChem BioAssay (NCI):
# This is part of a sample that, as a whole, favours compounds with a hit. Of some 83,000 tested, about 20% had one in any assay.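 Growth was measured after 48 h exposure to one concentration of compound in 96-well plates. Values under 10 count as active.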 Values without a mark were called inactive. Activity calls are given as the source filed them.
# Tested on: NCI-H522 lung
# Assay: NCI-60 one-dose screen, 48 h (100 = growth as untreated, 0 = no growth, -100 = all killed)
# Conditions: 10 µM unless noted
row,SMILES,growth
1,Fc1ccc(-c2nnc(-c3c(-c4ccc(F)cc4)nc4ncccn34)o2)cc1,89.1%
2,S=c1[nH]nc2sc3ccccc3n12,98.4%
3,Clc1ccc2nc(Cl)c3ccccc3c2c1,75.7%
4,CCOC(Cc1c(N)[nH]c(=S)[nH]c1=O)OCC,93%
5,COc1ccc(-c2nnc(COc3ccc(NC(=O)Nc4cc(C(F)(F)F)cc(C(F)(F)F)c4)cc3F)o2)cc1,-17.8% (active)
6,Clc1cccc(Cc2cn3cc(-c4ccccc4)nc3s2)c1,45.9%
7,ClC1=C(Cl)C(Cl)=C(Cl)C1=C/C=C/c1ccccc1,-52.4% (active)
8,O=[N+]([O-])c1cnc(Sc2ccncn2)c([N+](=O)[O-])c1,-83.1% (active)
9,O=C(N1CCC(CN=c2cc3n(-c4ccc(Cl)cc4)c4ccccc4nc-3cc2Nc2ccc(Cl)cc2)CC1)N1CC1,-76.7% (active)
10,COc1cc(/C=C2\CCC/C(=C\c3ccc(OCC4CO4)c(OC)c3)C2=O)ccc1OCC1CO1 (stereo unspecified),24.3%
11,COc1ccc(-n2nnc(C(=O)O)c2-c2cc(OC)c(OC)c(OC)c2)cc1,83.6%
12,Nc1nc(N)c([N+](=O)[O-])c(=O)[nH]1,103%
13,Oc1[nH]c2ccccc2c1/C=c1/ccc2c(c1)N=C(c1cc(F)cc(F)c1)N=2,59.7%
14,O=c1ccn(C2CCCO2)c(=O)[nH]1 (stereo unspecified),98.5%
15,COc1ccc2nc3cc(Cl)ccc3c(Nc3cc(C(C)C)c(O)cc3C)c2c1,-20.1% (active)
16,COc1ccc(-c2cnnn2-c2cc(OC)c3c(c2)OCO3)cc1,-45.2% (active)
